D1 antag: antagonists of human D1 dopamine receptor; P21728; HEK293 TREx D1 cells, calcium flux, dopamine EC80; active compounds read low; activity change, negative = inhibition, % at 10 µM; 360,000 tested, 3.2% active; AID 504652; in the data active = activity change below about -30%; note: % is set by controls: 0 for no effect and ±100 for the full control effect
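After overnight tetracycline induction at 30 C, force-coupled D1 HEK293 cells took up a no-wash calcium dye at room temperature. Compounds were added and monitored 180 s, and the response to EC80 dopamine was then recorded.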
D1 agonist: human D1 receptor agonism; P21728; HEK293 T-REx D1 cells, calcium flux, agonist mode; activation, % at 2 µM; 360,000 tested, 1% active; AID 504660; in the data active = activation above about 30%; note: 0% is about no effect
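Agonism was scored from calcium flux recorded over 180 s (1 read/s) after pintool compound addition, following a 10-cycle baseline. Cells were inducible force-coupled HEK293 TREx D1, plated overnight at 30 C and loaded with no-wash calcium dye.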
D1 PAM: enhances dopamine response at the human D1 receptor; potentiation, % at 10 µM; 360,000 tested, 0.036% active; HEK293 TREx D1 cells, calcium flux, dopamine EC20 potentiation; P21728; in the data active = potentiation above about 30%; note: 0% is about no effect
ERG Ets-DNA blk: inhibitors of human ERG Ets domain-DNA interaction | 370,000 tested, 0.028% active | P11308 | Potency, µM (top dose mostly 76.9 µM), inactives show at the top dose FP activity, negative = inhibition, hits mostly inhibitors | fluorescence polarization, His-ERG Ets domain / labelled DNA; active = well fitted inhibition curve with a large enough effect in the polarisation, with a control signal flat; the % refers to the polarisation;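 note: polarization taken with two DNA probes labelled with fluorescein and Texas red; potency is the fitted concentration of half-maximal effect; % of control where 0% means no effect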
Target sequence (P11308 whole entry, looked up, the tested form may be a part): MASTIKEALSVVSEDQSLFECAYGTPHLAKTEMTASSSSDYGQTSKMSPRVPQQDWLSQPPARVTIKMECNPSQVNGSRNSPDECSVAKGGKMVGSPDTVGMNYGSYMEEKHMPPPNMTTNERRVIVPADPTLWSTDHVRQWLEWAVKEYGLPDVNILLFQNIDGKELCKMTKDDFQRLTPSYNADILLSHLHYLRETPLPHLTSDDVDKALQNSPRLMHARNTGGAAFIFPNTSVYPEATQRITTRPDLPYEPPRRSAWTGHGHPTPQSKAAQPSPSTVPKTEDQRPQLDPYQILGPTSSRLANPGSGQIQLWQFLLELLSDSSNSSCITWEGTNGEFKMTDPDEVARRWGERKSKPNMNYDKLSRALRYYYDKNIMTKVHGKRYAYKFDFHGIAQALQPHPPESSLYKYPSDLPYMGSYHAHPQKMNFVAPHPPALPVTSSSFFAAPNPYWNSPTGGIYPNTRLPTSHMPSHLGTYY
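His-tagged ERG Ets domain (1 uM in the protein solution; 300mM KCl, 50mM Tris-HCl, 1mM EDTA, 1mM DTT, pH 7.5) received compound, then a probe mix of 5 nM fluorescein-DNA and 100nM Texas-615-DNA. Fluorescence polarization was read for both dyes.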
D3 ag: D3 dopamine receptor (human) agonism; P35462; D3R DiscoveRx beta-arrestin cells, luminescence, 90 min; max activation, %; 410,000 tested, 0.58% active; AID 652048; in the data active = max activation above about 30%; note: 0% is about no effect
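Agonist-mode cell screen: cells plated at 1500/well and incubated overnight at 37 °C, then exposed to library compounds for 90 min at 37 °C. Detection reagent was added for 30–60 min at room temperature, and luminescence was read.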
D3 antag: antagonists of human D3 dopamine receptor; P35462; D3R cells, DiscoveRx beta-arrestin luminescence, antagonist mode; active compounds read low; max response, negative = inhibition, %; 360,000 tested, 2.5% active; AID 652054; in the data active = max response below about -50%; note: % is set by controls: 0 for no effect and ±100 for the full control effect
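Cells plated overnight at 1500 cells/well, then exposed to library compounds with dopamine controls for 90 minutes at 37 degrees C. DiscoveRx reagent added for 30–60 minutes at room temperature; luminescence read, quantitative HTS format.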
Starred values were filed as active, the others as inactive; ? = inconclusive; / = no result given; ! = a repeat was not active; [ ] = dose if it differs, or a comment. A selection: hits, their analogues and other compounds. The true share with any hit is near 6.1%.

SMILES	D1 antag	D1 agonist	D1 PAM	ERG Ets-DNA blk	D3 ag	D3 antag
CCc1cc(Cn2nc(-c3ccccc3)cc2C(=O)NCc2cccs2)on1	-2	16	-6	11%	-7	-2
C=CCN1C(=O)/C(=C/c2ccc(OCC(=O)O)cc2)S/C1=N/c1nccs1	-11	4	-4	0%	3	10
Cc1nnc(SCC2=C(C(=O)O)N3C(=O)C(NC(=O)c4cccc(F)c4F)C3SC2)s1 (stereo not given)	-73*	2	-9	1%	-2	-11
Cc1ccc(-c2nnn(CC(=O)N3CCCCC3)n2)o1	-21	1	-8	-4%	-1	9
COc1ccc(Br)cc1/C(C)=N/NC1=NCCN1	/	14	-2	18%	-20	-52*
COC(=O)c1ccc(COC(=O)C2CCN(S(=O)(=O)c3ccccc3C(=O)OC)CC2)cc1	/	/	/	-3%[15.4 µM]	6	35
C=CCN(c1ccccc1)S(=O)(=O)c1cccc(C(=O)OCC(=O)NC2CC2)c1	-34*	6	-4	-2%	-1	-4
Cc1ccc(SC(C)C(=O)NCc2ccncc2)cc1 (stereo not given)	-21	2	8	1%	-7	-59*
CN(Cc1ccco1)c1ncnc2ccc(-c3ccccc3Cl)cc12	-40*!	18	-10	/	/	/
Cc1cc(C)c(NS(=O)(=O)c2ccc(NC(=O)c3cccs3)cc2)c(C)c1	-8	14	-6	15%	3	4
COc1ccc(S(=O)(=O)N(C)c2ccc(C(=O)Nc3cccnc3)cc2)cc1OC	-7	0	-5	14%	5	-3
COc1ccccc1CCNC(=O)c1csc2c1CCCC2	-23	2	-2	0%	-3	3
COc1ccc(CN2C3CCCC2CC(NC(=O)/C=C/c2ccccc2)C3)cc1 (stereo not given)	-51*	77*	-4	3%	-21	-111*
COC(=O)c1ccc(Cn2nnc3sc4c(c3c2=O)CCC(C)C4)cc1 (stereo not given)	-4	5	1	-3%	5	/
Oc1ccc(/C=N/n2c(COc3ccccc3)n[nH]c2=S)c(O)c1	-4	0	-2	-3%	2	1
Cn1c2ccccc2c(=O)c2ccc(-c3ccc4c(c3)OCO4)cc21	-48*	1	-8	-10%	-21	26
Cc1ccc(/C=C/S(=O)(=O)N2CCC(C(=O)O)CC2)cc1	2	2	1	5%	-4	18
COc1ccc(C2=NN(C(N)=S)C(c3ccccc3)C2)cc1 (stereo not given)	-30*	5	1	-2%	-1	-3
OC(COC1CCCCC1)CN1CCCCC1 (stereo not given)	-5	4	8	4%	-18	-72*
O=C(NCCCN1CCN(c2ccc(F)cc2)CC1)Nc1ccc(Cl)cc1	-77*	69*	-2	-4%	-19	/
CCc1ccc(-c2nc(CN3CCC(C(=O)NCc4ccccc4OC)CC3)c(C)o2)cc1	-17	41*	-6	2%	-9	-17
O=C(CN1C(=O)C2CCCCC2C1=O)Nc1ccc(S(=O)(=O)Nc2ncccn2)cc1 (stereo not given)	0	4	8	-7%	1	-3
COc1ccc(CCNCC(O)COc2c(C)cccc2C)cc1OC (stereo not given)	-38*	7	-11	5%	3	?
CC(C)(C)c1ccc(OCC(=O)Nc2ccncc2)c(Br)c1	5	13	2	8%	-2	-1
N#Cc1nc(COc2ccc(F)cc2)oc1N1CCC(Cc2ccccc2)CC1	0	48*	2	0%	-4	4
CC(=O)[C@@]1(O)CC[C@H]2[C@@H]3C[C@H](C)C4=CC(=O)CC[C@]4(C)[C@H]3CC[C@@]21C	-5	0	0	2%	12	24
CCCCN(CC)CCCNC(=O)C1CCN(c2nc3ccc(CC)cc3s2)CC1	-62*	79*	6	-9%	-10	/
Cn1nc(-c2ccccc2)cc1NC(=O)Nc1ccc(F)cc1	-44*	12	-13	2%	-5	11

Bioassay records as filed in PubChem BioAssay.
